# Source: PubChem (National Center for Advancing Translational Sciences (NCATS))
# The entries come from a sample that favours hits as a whole.
# CHX counter: Cycloheximide Counterscreen for Small Molecule Inhibitors of Shiga Toxin; cell reporter, cycloheximide protein synthesis inhibition counterscreen; max response, %; 300,000 compounds, 12% hits; in the data active means max response mostly above about 13%, no sharp cut-off; inactive means mostly below about 14%; further: read at 38.3 µM for the half of the compounds with a filed dose; 0% is about no effect
# Shiga inhibitor: A qHTS for Small Molecule Inhibitors of Shiga Toxin; Vero cells, Shiga toxin protein synthesis inhibition reporter; inhibition, % at 38.7 µM; 290,000 compounds, 9.2% hits; in the data active means inhibition mostly above about 28%, no sharp cut-off; inactive means mostly below about 43%; further: 0% is about no effect
# AmpC detergent: qHTS Inhibitors of AmpC Beta-Lactamase (assay with detergent) | AmpC hydrolysis of nitrocefin, absorbance 480 nm, 0.01% Triton | Potency, µM (series often up to 114 µM), inactives show at the top dose activity change, negative = inhibition, actives largely listed as inhibitors | 370,000 compounds, 0.041% hits;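 further: potency means the concentration at half of the fitted maximal effect; 0% = no-compound wells and -100% = no-enzyme wells; nearly all actives have a fitted effect of over 25% in size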
# Target sequence (P00811 whole entry, looked up): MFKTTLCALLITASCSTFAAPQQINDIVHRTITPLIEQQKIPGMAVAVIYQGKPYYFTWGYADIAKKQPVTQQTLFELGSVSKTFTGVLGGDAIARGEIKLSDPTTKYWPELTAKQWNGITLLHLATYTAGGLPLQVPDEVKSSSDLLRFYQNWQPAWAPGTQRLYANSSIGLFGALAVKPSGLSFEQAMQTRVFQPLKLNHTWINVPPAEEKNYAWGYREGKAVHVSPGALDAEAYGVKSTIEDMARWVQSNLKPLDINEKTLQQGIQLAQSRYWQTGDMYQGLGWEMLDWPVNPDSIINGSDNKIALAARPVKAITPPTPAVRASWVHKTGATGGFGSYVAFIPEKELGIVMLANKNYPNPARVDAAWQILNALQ
#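 20 mM phosphate pH 7.0 + 0.01% (detergent screen) or 0.0001% Triton X-100; 5.3 nM AmpC reagent; cpd preinc 15 min RT; nitrocefin (800 uM stock) to start; A480 q20 s × 4 min; Activity was normalised to no-enzyme and no-compound control wells.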
# NS1 inh: qHTS Assay for Inhibitors of Influenza NS1 Protein Function; Potency, µM (series often up to 46.1 µM), inactives show at the top dose activity, positive = more growth; 270,000 compounds, 0.4% hits; calls by dose curve; further: potency means the concentration at half of the fitted maximal effect; actives are rising curves; nearly all actives have a fitted effect of over 50% in size
#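 OD600 was taken as the measure of yeast growth restored by compound in an NS1-expressing S. cerevisiae strain. Cells had been washed out of glucose medium and diluted 1:100 into galactose -URA medium, pH 6.0.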
# AmpC no deterg: qHTS Inhibitors of AmpC Beta-Lactamase (assay without detergent) | P00811 | AmpC nitrocefin hydrolysis, absorbance 480 nm, 0.0001% Triton | Potency, µM (top dose mostly 57.1 µM), for the others: at the top dose activity change, negative = inhibition, most hits filed as inhibitors | 330,000 compounds, 0.52% hits;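 further: potency means the concentration at half of the fitted maximal effect; plate controls were no compound for no effect and no enzyme for full effect; nearly all actives have a fitted effect of over 20% in size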
#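 20 mM phosphate pH 7.0 + 0.01% (detergent screen) or 0.0001% Triton X-100; 5.3 nM AmpC reagent; cpd preinc 15 min RT; nitrocefin (800 uM stock) to start; A480 q20 s × 4 min; Activity was normalised to no-enzyme and no-compound control wells.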
# * marks the source's active call; other numbers are inactive results; ? = inconclusive; . = no result shown; + = active, no number. Unless noted, the call rests on the fitted dose curve; in most records, active means well fitted curve in the direction sought with a large enough effect; inconclusive means small, poorly fitted or top-dose-only effect, or another doubt; inactive means no such curve, though single readings can be large; an effect the other way counts as inactive or inconclusive.
SMILES,CHX counter,Shiga inhibitor,AmpC detergent,NS1 inh,AmpC no deterg
O=C(O)c1cc2c(cc1NC(=O)c1ccccc1C(F)(F)F)OCCCO2,-6,20,-1%,-1%,-18%
CCCCn1c(=O)[nH]c(=O)c2c1nc(-c1ccccc1F)n2Cc1ccccc1OC,-1,-8,-1%,.,0%
O=C(CSc1ncnc2c1oc1ccccc12)Nc1cccc(Cl)c1,9.2*,49,-10%,-11%,-14%
CC1CCc2nc(NC(=O)C3CCCO3)sc2C1 (stereo not drawn),24*,55*,-5%,0%,-25%
Clc1ccc(-c2cn3c(n2)-c2ccccc2C3)cc1Cl,40*,64*,-3%,-16%,-21%
COc1cccc(-c2nc(SCC(=O)NC3CCCC3)c(-c3ccccc3)[nH]2)c1,.,.,10%,.,.
Cc1ccc(C(=O)NCc2ccc3c(c2)OCO3)o1,2,.,?,-2%,-14%
O=C(CSCc1ccccc1)Nc1ccc(F)c(F)c1,47*,73*,?,-18%,-39%
O=Cc1ccc(C(=O)OCC(=O)N2CCCC2)cc1,-2,18,-12%,-2%,-15%
CC(=O)c1ccc(OCc2cc(C(=O)N3CCCCCCC3)no2)cc1,57*,57*,-10%,-49%,62%
O=C(Nc1cccc(F)c1)Nc1ccnn1C1CCN(C(=O)c2ccccn2)CC1,23*,42*,-12%,10%,-15%
Cc1ccc2c(CC(=O)Nc3ccc(S(=O)(=O)Nc4nc(C)cc(C)n4)cc3)coc2c1,.,.,-6%,.,.
COc1ccccc1N1CCN(/N=C/c2c(C)nn(-c3ccccc3)c2C)CC1,3,8,2%,13%,38%
Cc1noc(C)c1COc1ccc(C(=O)OCC(N)=O)cc1,6,4,?,.,-8%
COc1ccc(NC(=O)/C(=C/c2ccc3c(c2)OCO3)NC(C)=O)cc1,72*,+,4%,13%,-11%
BrC(=C\c1ccccc1)/C=N/n1cnnc1,43*,31*,-3%,-1%,-13%
CC(=O)OCC(CO)OC(C)=O (stereo not drawn) (tested in a mixture with another compound),-4,-16,.,.,.
CS(=O)(=O)c1ccc(-c2cn3cc(C(=O)O)ccc3n2)cc1,-11,-16,?,.,-12%
O=C(COc1ccc(F)cc1)N1CCCc2ccccc21,11,44,?,-2%,-19%
Cc1ccc(NC(=O)C(=O)NCc2ccccn2)cc1,29*,87*,0%,-2%,-10%
Cc1csc(Nc2ccc(C(=O)O)cc2)n1,15,11*,-3%,2%,-2%
COc1ccc(C(O)c2nc3ccccc3n2C(C)C)cc1 (stereo not drawn),-4,12,-2%,-33%,-6%
O=C(NCCc1ccccn1)/C(=C/c1ccco1)NC(=O)c1ccccc1,33*,49*,-10%,7%,-15%
O=C(N/N=C/c1ccc(-c2ccccc2[N+](=O)[O-])o1)c1cccnc1,16*,6,-9%,-15%,-33%
CC1CC(C)CN(C(=O)CCNS(=O)(=O)c2cccs2)C1 (stereo not drawn),-3,2,-13%,-6%,-17%
SMILES,CHX counter,Shiga inhibitor,AmpC detergent,NS1 inh,AmpC no deterg
COc1cccc(NC(=O)N2CCCCCC2)c1,74*,46*,?,-16%,-20%
CCOc1ccc(S(=O)(=O)Nc2ccccc2SC)cc1,-3,-24,3%,-6%,-33%
Cc1nc2cc(-c3ccc(F)cc3)[nH]n2c(=O)c1C,32*,84*,4%,20%,-20%
CCn1c(=O)c(C(=O)Nc2ccccc2C)c(O)c2ccccc21,16,+,?,9%,-5%
CCCn1c(=O)c(C(=O)Nc2ccccc2)c(O)c2ccccc21,-1,16,1%,-3%,-17%
CN(CC(=O)Nc1cccc(F)c1)C(=O)CCNC(=O)c1ccc(Br)cc1,22*,36,-10%,13%,44%
O=C(NC(=S)Nc1ccc2c(c1)OCCO2)c1cccc2ccccc12,37*,76*,?,?,-38%
Fc1cccc(-c2csc(-c3ccno3)n2)c1,25*,38*,-4%,-1%,-23%
CCc1cc2c(=O)[nH]c(N3CCOCC3)nc2s1,22*,34*,2%,-2%,-18%
Cc1ccsc1C(=O)OCC(=O)N1CCc2ccccc2C1,45*,115*,-7%,.,-8%
O=C(CSc1nnc(NC(=O)c2ccco2)s1)Nc1ccccc1,18,46,-4%,.,-18%
Cc1[nH]c2ccc(C(=O)NC3CCC(C)CC3)cc2c1C (stereo not drawn),26*,58*,-9%,9%,2%
COc1ccc(C(CC(=O)c2ccc(O)cc2)S(=O)(=O)c2ccc(C)cc2)cc1 (stereo not drawn),42*,66*,5%,-41%,-46%
COc1ccc(C(=O)Cn2c(=N)n(C)c3ccccc32)cc1,60*,85*,6%,-1%,17%
COc1cc2c(cc1OC)CN(c1ccc3ccccc3n1)CC2,42*,88*,-8%,-12%,36%
COC(=O)c1cc(S(=O)(=O)C(C)C)c(S(C)=O)s1 (stereo not drawn),14*,27,0%,-1%,-17%
O=C(COC(=O)C12CC3CC(CC(Cl)(C3)C1)C2)NCc1ccco1,-4,-9,.,.,.
COc1ccccc1OCC(=O)NCC1CCCCC1,12,46,-2%,-5%,1%
O=C(O)c1ccc(Nc2nc(-c3cc4ccccc4oc3=O)cs2)cc1O,14,20,-5%,.,-51%
CCC(=O)Nc1ccc(C(=O)OCc2ccccc2)cc1,39*,77*,1%,.,-15%
CC(=O)c1c(NC(=O)c2ccccc2)[nH]c(-c2ccccc2)nc1=S,-1,-4,?,.,22µM*
O=C(/C=C/c1ccc([N+](=O)[O-])cc1)NC1CC2CCC1C2 (stereo not drawn),43*,49*,2%,.,-27%
Cc1ccc(C)c(NCc2ccccc2CO)c1,-1,24,0%,-2%,-1%
Oc1ccccc1N1CCN(c2ccc3ccccc3n2)CC1,42*,102*,-2%,0%,-38%
CCS(=O)(=O)c1ccc(N=Nc2ccc(O)c3ncccc23)c(OC)c1,11,18,1%,.,-14%
COc1cc(OC)cc(-c2nc(-c3ccccc3)no2)c1,17*,55,?,4%,-18%
COc1cccc(-n2cn[nH]c2=S)c1,6,-13,1%,.,-13%
